Experimental data from PubChem BioAssay (NCATS).
Inconclusive results are not listed. Active and inactive are the calls of the source. Calls come from the whole dose curve; as a rule, active = well fitted curve in either direction with a large enough effect (not every such curve was filed as active); inconclusive = small, poorly fitted or top-dose-only effect, or another doubt; inactive = flat fitted curve, though single readings scatter.

Target: Mitogen-activated protein kinase 10 (Mus musculus) (UniProt Q61831)
Experiment: JNK3 AlphaScreen Assay (AID 530);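 note: kinase came from lysate of stimulated human HepG2 cells; signal reports phosphorylation of biotinylated GST-cJun 1-79 at Ser73 with 10 µM ATP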
Conditions: JNK3 lysate, c-Jun phosphorylation; series mostly up to 57.1 µM
Method in brief: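 Activity was read by AlphaScreen after JNK3-containing HepG2 lysate (cytokine pre-activated) phosphorylated biotinylated GST-cJun with 10 uM ATP at room temperature. Phospho-Ser73 cJun antibody with Protein-A acceptor beads provided detection.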

Potency, inactive:
CN(C)C(=O)c1ccc(-c2nc(NCc3cccnc3)c3ccccc3n2)cc1
N#Cc1cccc(NC(=O)N2CC3(CCN(C(=O)c4cccc(F)c4)CC3)C2)c1
CC(C)NC(=O)N1CCC2(CC1)CCN(C(=O)c1cnccn1)CC2
Cc1cccc(CNc2cc(-c3cccc(NS(C)(=O)=O)c3)ncn2)c1
COc1ccc(C(=O)N2CCC3(CC2)CN(c2ccccn2)C3)cc1
Cc1noc(C)c1-c1nccc(N2CCNCC2)n1
CC[C@@]12CCCN3CCc4c(n(c5ccccc45)C(=O)C1)[C@H]32
c1ccc(Nc2ncnc3ccc(-c4cccnc4)cc23)cc1
CS(=O)(=O)N1CCC[C@@]2(CCN(c3ccncc3)C2)C1
c1ccc2c(N3CCNCC3)nc(-c3ccoc3)nc2c1
O=C(c1csnn1)N1CCC2(CCCN(c3ccncc3)C2)CC1
N#Cc1ccc(CN2CCCC3(CCN(C(=O)c4cc(C(F)(F)F)cc(C(F)(F)F)c4)CC3)C2)cc1
N#Cc1ccccc1-c1ccc2ncnc(NCc3cccs3)c2c1
CN(C)C(=O)c1ccc(-c2ccc3ncnc(NCc4cccnc4)c3c2)cc1
CN(C)Cc1ccccc1-c1cncnc1NCc1ccccc1
O=C(c1cnccn1)N1CCC2(CCN(Cc3ccncc3)CC2)CC1
N#Cc1ccc(CN2CCCC3(CCNCC3)C2)cc1
O=C(Nc1ccccc1)N1CCCC2(CCNCC2)C1
O=S(=O)(c1ccccc1)N1CCC2(CCN(c3ccncc3)CC2)CC1
